From the supplement of paper PMC10849652
Of roughly 7,900 targets only a part is listed; those with a hit were picked by preference. About 0.6% of all pairs of compound and target were hits. Unmarked numbers belong to inactive results.

How the values were obtained:
Assay in all cases: log2 fold change, soluble protein after heating vs DMSO (PISA); higher = thermal stabilisation; K562 cells, 10 uM, 30 min; active = over 0.2 and 3.5 SD of the protein, either way, in both replicates (recomputed)
saracatinib = compound: CN1CCN(CCOc2cc(OC3CCOCC3)c3c(Nc4c(Cl)ccc5c4OCO5)ncnc3c2)CC1 [saracatinib]
Procedure, shortened: (§1)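 K562 cells (2×10^6 cells/mL) were treated with 10 μM compound for 30 min, and aliquots were heated for 3 min over 48°C-58°C. Pooled aliquots were extracted in PBS with 0.5% NP-40 at 4°C, and the supernatant after 21,000xg for 90 min was measured by TMTpro 16plex LC-MS/MS with channel sums equalised. Reported thermal stability, relative to control samples and from duplicates, is a log2 fold change.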

sotrastaurin = compound: CN1CCN(c2nc(C3=C(c4c[nH]c5ccccc45)C(=O)NC3=O)c3ccccc3n2)CC1 [sotrastaurin]
Procedure, shortened: as §1

alvocidib = compound: CN1CC[C@H](c2c(O)cc(O)c3c(=O)cc(-c4ccccc4Cl)oc23)[C@H](O)C1 [alvocidib]
Procedure, shortened: as §1

Tubastatin A = compound: CN1CCc2c(c3ccccc3n2Cc2ccc(C(=O)NO)cc2)C1 [Tubastatin A]
Procedure, shortened: as §1

[1] = compound: CNC(=O)C1=CC=CC=C1NC2=NC(=NC=C2Cl)NC3=C(C=C(C=C3)N4CCOCC4)OC
Procedure, shortened: as §1

defactinib = compound: CNC(=O)c1ccc(Nc2ncc(C(F)(F)F)c(NCc3nccnc3N(C)S(C)(=O)=O)n2)cc1 [defactinib]
Procedure, shortened: as §1

rucaparib = compound: CNCc1ccc(-c2[nH]c3cc(F)cc4c3c2CCNC4=O)cc1 [rucaparib]
Procedure, shortened: as §1

[2] = compound: CNc1nc(-c2ccc3c(N)n[nH]c3c2)cc(N2C[C@@H](C(=O)NC3CCCCC3)CC[C@H]2C)n1
Procedure, shortened: as §1

encorafenib = compound: COC(=O)N[C@@H](C)CNc1nccc(-c2cn(C(C)C)nc2-c2cc(Cl)cc(NS(C)(=O)=O)c2F)n1 [encorafenib]
Procedure, shortened: as §1

[3] = compound: COC(=O)[C@H](CCSC)NC(=O)C1=C(C=C(C=C1)NC[C@H](CS)N)C2=CC=CC=C2
Procedure, shortened: as §1

[4] = compound: COC1=CC=C(C=C1)CN2C=CC3=C2C=C(C=C3)C(=O)NO
Procedure, shortened: as §1

filanesib = compound: CON(C)C(=O)N1N=C(c2cc(F)ccc2F)S[C@@]1(CCCN)c1ccccc1 [filanesib]
Procedure, shortened: as §1

zotarolimus = compound: CO[C@H]1C[C@@H]2CC[C@@H](C)[C@@](O)(O2)C(=O)C(=O)N2CCCC[C@H]2C(=O)O[C@H]([C@H](C)C[C@@H]2CC[C@H](n3cnnn3)[C@H](OC)C2)CC(=O)[C@H](C)/C=C(\C)[C@@H](O)[C@@H](OC)C(=O)[C@H](C)C[C@H](C)/C=C/C=C/C=C/1C [zotarolimus]
Procedure, shortened: as §1

idasanutlin = compound: COc1cc(C(=O)O)ccc1NC(=O)[C@@H]1N[C@@H](CC(C)(C)C)[C@](C#N)(c2ccc(Cl)cc2F)[C@H]1c1cccc(Cl)c1F [idasanutlin]
Procedure, shortened: as §1

alisertib = compound: COc1cc(Nc2ncc3c(n2)-c2ccc(Cl)cc2C(c2c(F)cccc2OC)=NC3)ccc1C(=O)O [alisertib]
Procedure, shortened: as §1

[5] = compound: COc1cc2nc(-c3cc(F)ccc3O)nc(N[C@@H]3CNC[C@H]3C(C)(C)O)c2cc1OC
Procedure, shortened: as §1

gefitinib = compound: COc1cc2ncnc(Nc3ccc(F)c(Cl)c3)c2cc1OCCCN1CCOCC1 [gefitinib]
Procedure, shortened: as §1

[6] = compound: COc1cccc2cc(-c3nc([C@H]4CC[C@H](C(=O)O)CC4)n4ncnc(N)c34)[nH]c12
Procedure, shortened: as §1

lapatinib = compound: CS(=O)(=O)CCNCc1ccc(-c2ccc3ncnc(Nc4ccc(OCc5cccc(F)c5)c(Cl)c4)c3c2)o1 [lapatinib]
Procedure, shortened: as §1

pictilisib = compound: CS(=O)(=O)N1CCN(Cc2cc3nc(-c4cccc5[nH]ncc45)nc(N4CCOCC4)c3s2)CC1 [pictilisib]
Procedure, shortened: as §1

Chain of UniProt Q9HB40 (Q9HB40 whole entry, looked up): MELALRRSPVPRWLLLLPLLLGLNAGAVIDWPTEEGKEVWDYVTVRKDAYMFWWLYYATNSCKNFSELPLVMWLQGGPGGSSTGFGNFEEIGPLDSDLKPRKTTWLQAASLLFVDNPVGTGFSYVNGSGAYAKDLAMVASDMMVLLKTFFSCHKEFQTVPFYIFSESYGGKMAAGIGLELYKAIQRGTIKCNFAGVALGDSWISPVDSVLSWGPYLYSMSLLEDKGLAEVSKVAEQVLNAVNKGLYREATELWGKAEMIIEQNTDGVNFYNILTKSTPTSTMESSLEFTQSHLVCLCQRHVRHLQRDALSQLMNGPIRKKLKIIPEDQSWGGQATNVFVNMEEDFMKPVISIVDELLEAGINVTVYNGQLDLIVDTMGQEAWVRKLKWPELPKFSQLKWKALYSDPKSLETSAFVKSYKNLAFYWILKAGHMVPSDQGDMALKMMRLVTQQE
Chain of UniProt O14796 (O14796 whole entry, looked up): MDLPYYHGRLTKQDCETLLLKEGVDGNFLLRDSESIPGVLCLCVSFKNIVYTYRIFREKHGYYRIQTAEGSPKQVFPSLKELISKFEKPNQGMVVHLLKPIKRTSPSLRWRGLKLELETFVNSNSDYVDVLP
Chain of UniProt Q92696 (Q92696 whole entry, looked up): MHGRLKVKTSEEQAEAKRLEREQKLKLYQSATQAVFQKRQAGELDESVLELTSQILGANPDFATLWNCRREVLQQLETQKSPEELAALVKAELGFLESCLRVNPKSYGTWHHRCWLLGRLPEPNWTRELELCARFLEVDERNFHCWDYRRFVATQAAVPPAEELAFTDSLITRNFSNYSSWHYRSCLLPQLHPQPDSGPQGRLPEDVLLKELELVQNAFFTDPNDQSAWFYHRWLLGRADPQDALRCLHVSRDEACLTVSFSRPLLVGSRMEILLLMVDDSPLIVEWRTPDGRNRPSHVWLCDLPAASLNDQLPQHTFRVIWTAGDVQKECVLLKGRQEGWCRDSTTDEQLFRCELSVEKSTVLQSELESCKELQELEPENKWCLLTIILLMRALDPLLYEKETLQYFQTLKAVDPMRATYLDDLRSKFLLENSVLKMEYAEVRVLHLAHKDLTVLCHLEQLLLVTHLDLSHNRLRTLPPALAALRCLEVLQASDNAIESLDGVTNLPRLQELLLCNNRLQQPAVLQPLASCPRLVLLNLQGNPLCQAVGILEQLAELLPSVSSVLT
Chain of UniProt P62070 (P62070 whole entry, looked up): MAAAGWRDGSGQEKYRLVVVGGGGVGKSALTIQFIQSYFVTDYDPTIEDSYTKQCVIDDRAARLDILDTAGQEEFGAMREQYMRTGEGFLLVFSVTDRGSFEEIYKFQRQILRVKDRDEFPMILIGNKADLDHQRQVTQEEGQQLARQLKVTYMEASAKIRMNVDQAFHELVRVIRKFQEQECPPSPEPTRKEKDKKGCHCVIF
Chain of UniProt P61586 (P61586 whole entry, looked up): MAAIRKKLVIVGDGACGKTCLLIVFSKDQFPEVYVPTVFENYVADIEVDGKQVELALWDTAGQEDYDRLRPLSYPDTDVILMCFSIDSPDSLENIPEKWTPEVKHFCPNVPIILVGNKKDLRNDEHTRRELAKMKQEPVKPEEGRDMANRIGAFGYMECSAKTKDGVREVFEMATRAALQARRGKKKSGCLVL
Chain of UniProt P63208 (P63208 whole entry, looked up): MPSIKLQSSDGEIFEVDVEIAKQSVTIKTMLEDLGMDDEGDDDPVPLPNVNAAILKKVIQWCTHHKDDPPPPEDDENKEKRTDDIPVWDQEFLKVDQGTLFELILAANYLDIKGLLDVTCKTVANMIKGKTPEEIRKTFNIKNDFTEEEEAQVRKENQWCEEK
Chain of UniProt Q8WXD2 (Q8WXD2 whole entry, looked up): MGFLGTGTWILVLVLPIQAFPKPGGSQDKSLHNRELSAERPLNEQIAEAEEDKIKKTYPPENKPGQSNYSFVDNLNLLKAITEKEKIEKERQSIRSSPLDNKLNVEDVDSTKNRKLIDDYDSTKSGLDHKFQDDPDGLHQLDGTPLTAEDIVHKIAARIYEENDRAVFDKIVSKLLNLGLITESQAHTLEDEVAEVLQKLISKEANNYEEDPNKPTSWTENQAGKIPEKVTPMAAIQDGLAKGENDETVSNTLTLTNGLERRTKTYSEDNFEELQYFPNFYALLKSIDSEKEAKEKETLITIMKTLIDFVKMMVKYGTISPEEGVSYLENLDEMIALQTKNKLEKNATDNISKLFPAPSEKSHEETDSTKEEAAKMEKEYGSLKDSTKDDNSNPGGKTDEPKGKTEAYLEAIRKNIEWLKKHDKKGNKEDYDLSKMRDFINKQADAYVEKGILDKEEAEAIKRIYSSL

| Target | log2 fold change (saracatinib) | log2 fold change (sotrastaurin) | log2 fold change (alvocidib) | log2 fold change (Tubastatin A) | log2 fold change [1] | log2 fold change (defactinib) | log2 fold change (rucaparib) | log2 fold change [2] | log2 fold change (encorafenib) | log2 fold change [3] | log2 fold change [4] | log2 fold change (filanesib) | log2 fold change (zotarolimus) | log2 fold change (idasanutlin) | log2 fold change (alisertib) | log2 fold change [5] | log2 fold change (gefitinib) | log2 fold change [6] | log2 fold change (lapatinib) | log2 fold change (pictilisib) |
| --- | --- | --- | --- | --- | --- | --- | --- | --- | --- | --- | --- | --- | --- | --- | --- | --- | --- | --- | --- | --- |
| SH2D1B (UniProt O14796) | -1 (active) | 0.05 | -0.029 | -0.046 | -0.214 | -0.06 | 0.045 | -0.026 | 0.295 | 0.242 | 0.129 | 0.086 | -0.037 | 0.117 | -0.075 | 0.072 | -0.078 | 0.236 | 0.053 | -0.004 |
| RPS19 (UniProt P39019) | -0.024 | 0.001 | 0.178 | 0.089 | 0.07 | 0.167 | 0.136 | 0.064 | 0.028 | -0.004 | 0 | 0.102 | -0.015 | 0.113 | -0.114 | -0.024 | -0.049 | -0.12 | 0.059 | -0.137 |
| RPS13 (UniProt P62277) | -0.149 | 0 | 0.287 | 0.106 | 0.097 | 0.339 | 0.261 | 0.111 | 0.137 | 0.031 | -0.132 | 0.394 | 0.015 | 0.145 | -0.164 | -0.012 | -0.051 | -0.316 | 0.117 | -0.226 |
| RAC1 (UniProt P63000) | 0.097 | -0.041 | -0.031 | 0.057 | -0.009 | -0.012 | 0.075 | 0.043 | -0.064 | -0.037 | 0.474 (active) | -0.118 | 0.044 | 0.003 | -0.066 | 0.02 | 0.039 | 0.006 | 0.004 | -0.094 |
| RHOA (UniProt P61586) | 0.079 | -0.025 | 0.018 | -0.025 | -0.029 | 0 | 0.074 | 0.012 | -0.126 | 0.08 | 0.284 (active) | -0.012 | -0.054 | 0.1 | -0.085 | -0.118 | 0.036 | -0.012 | 0.036 | -0.178 |
| RCOR3 isoform 3 (UniProt Q9P2K3) | -0.142 | -0.011 | -0.15 | 0.142 | -0.019 | -0.073 | 0.075 | -0.044 | 0.026 | -0.062 | -0.019 | 0.084 | -0.011 | -0.046 | -0.145 | 0.14 | 0.013 | 0.011 | 0 | -0.106 |
| RBM8A (UniProt Q9Y5S9) | 0.011 | -0.002 | 0.188 | 0.045 | -0.032 | 0.075 | -0.043 | -0.006 | 0.025 | 0.012 | -0.061 | 0.028 | -0.018 | -0.01 | -0.024 | 0.094 | 0.038 | -0.029 | -0.028 | -0.013 |
| RRAS2 isoform 4 (UniProt P62070) | 0.069 | 0.075 | 0.024 | 0.014 | -0.001 | -0.016 | 0 | 0.05 | -0.011 | 0.004 | 0.004 | 0.059 | -0.025 | 0.016 | -0.099 | 0.075 | 0.061 | 0.093 | 0.017 | 0.05 |
| SCG3 (UniProt Q8WXD2) | 0.191 | 0.038 | 0.106 | 0.021 | 0.091 | -0.163 | 0.046 | -0.113 | -0.069 | 0.062 | 0.002 | -0.001 | -0.044 | -0.056 | 0.128 | -0.082 | 0.089 | -0.236 | 0.07 | -0.086 |
| SKP1 (UniProt P63208) | 0.157 | -0.023 | -0.032 | 0.002 | 0.165 | 0.066 | -0.051 | 0.028 | -0.005 | 0.072 | 0.209 | -0.095 | 0.09 | 0.027 | -0.005 | -0.099 | 0.001 | -0.008 | 0.01 | -0.121 |
| SCPEP1 (UniProt Q9HB40) | -0.029 | 0.031 | -0.009 | -0.012 | 0.021 | 0.005 | 0.064 | -0.022 | -0.025 | -0.004 | 0.078 | -0.082 | 0.009 | 0.002 | 0.007 | -0.058 | -0.014 | 0.057 | -0.021 | 0.096 |
| RABGGTA (UniProt Q92696) | 0.013 | 0.102 | -0.079 | -0.044 | -0.034 | -0.034 | -0.015 | 0.001 | 0.004 | -0.024 | 0.019 | -0.013 | 0.022 | -0.019 | 0.016 | -0.007 | 0.041 | 0.017 | 0.002 | 0.067 |
| RPS5 (UniProt P46782) | -0.038 | 0.018 | 0.167 | 0.084 | 0.065 | 0.121 | 0.096 | 0.103 | 0.054 | -0.026 | 0.004 | 0.089 | 0.011 | 0.094 | -0.11 | -0.056 | -0.052 | -0.126 | 0.081 | -0.099 |
